# PubChem BioAssay AID624404 (Broad Institute, 2012)
# Hit rate of the full screen: of about 1,800 compounds, about 710 (39%) were called active. About 28% were inconclusive and are not listed.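 The calls were made as follows: active = luciferase signal rise whose fitted curve crosses a set activity limit at or below the top valid tested dose; inconclusive = flat fit with 30 to 70% rise, or poor fit; inactive = signal falling, flat within 30%, or crossing above top dose.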 A selection follows. Where a call stands in place of a potency, no number is given. Potency and affinity values are given separately.
# Test: luciferase activators in glycosylation-insensitive reporter cells, dose response, counter-screen for N-linked glycosylation inhibitor project, D54 LucT cells, luminescence, cherry pick (AID 624404)
# Details: D54 LucT luciferase reporter counterscreen, 24 h; series mostly up to 19.5 µM
row,Compound,outcome
1,Cc1nc2c3cc(F)ccc3n(Cc3ccc(F)cc3)c2s1,inactive
2,CCCn1nc(C(=O)N2CC(=O)Nc3ccccc32)c2ccccc2c1=O,inactive
3,CCOc1ccc2nc(NCCNC(=O)Nc3cccc(C)c3)c(C#N)cc2c1,inactive
4,COc1ccc2nc(SCC(=O)NC3CCCC3)c(C)cc2c1,inactive
5,OCCNc1c2ccccc2nc2ccccc12,inactive
6,Cc1cc(/C=C2\Sc3ccccc3N2C)cc(C)[n+]1CC1CCCO1 (stereo unspecified),inactive
7,O=C(/C=C/c1cccnc1)c1ccc(F)c(F)c1,inactive
8,COc1ccc(C(=O)C=Cc2ccc(OCc3ccccc3)c(OC)c2)cc1OC,inactive
9,CC(C)CC(NC(=O)c1ccc(Cl)cc1)C(=O)OCC(=O)c1ccc2c(c1)NC(=O)CO2 (stereo unspecified),inactive
10,CC[C@H](C)[C@H](NC(=O)c1ccc(Cl)cc1)C(=O)OCC(=O)c1ccc2c(c1)NC(=O)CO2,inactive
11,CNc1ccc(Br)cc(C(=O)/C=C/c2ccc(Cl)cc2Cl)c1=O,inactive
12,C=CCn1cccc(/C=C/C(=O)c2ccc(C(C)(C)C)cc2)c1=S,inactive
13,Cc1ccc(-c2nn(-c3ccccc3)cc2NC(=O)CCl)cc1,inactive
14,Cc1ccc(C(=O)CSc2nn3c(=O)c(C(C)(C)C)nnc3s2)cc1,inactive
15,Nc1ccc(-c2cc(NC=O)c3ncc(-c4cccc(C(F)(F)F)c4)n3c2)cn1,inactive
16,CN(C)C(=O)c1cccc(-c2cnc3c(NC=O)cc(-c4ccccc4Cl)cn23)c1,inactive
17,COc1ccc(F)cc1-c1cc(NC(C)=O)c2ncc(-c3cc(OC)c(OC)c(OC)c3)n2c1,inactive
18,COc1ccccc1-c1cc(NC=O)c2ncc(-c3cccc(C(C)=O)c3)n2c1,inactive
19,CCOc1cc(S(=O)(=O)NCc2ccc(OC)cc2)c(OCC)cc1-n1cnnn1,inactive
20,Oc1ccc(N=Nc2ccccc2)o1,inactive
21,O=C(Nc1cccc(C(F)(F)F)c1)c1sc(Cl)nc1C(F)(F)F,inactive
22,CC(C)c1ccc(NC(=O)[C@@H](NC(=O)N2CC(=O)Nc3ccccc32)C(C)C)cc1,inactive
23,O=C(CNC(=O)N1CC(=O)Nc2ccccc21)NCCCc1ccccc1,inactive
24,Cn1ncc2c(O/N=C(\N)c3ccc(C(F)(F)F)cc3)ncnc21,inactive
25,CC(/C=N/NC(=O)c1cc(-c2ccc(C)s2)[nH]n1)=C\c1ccccc1,inactive
26,CN(C)CCCN1C(=O)c2cccc3cccc(c23)C1=O,inactive

row,Compound,outcome
1,Cc1cc(NC(=O)COC(=O)c2ccc(S(=O)(=O)N3CCCc4ccccc43)cc2)no1,inactive
2,CCOc1ccccc1C1CC(=O)Nc2cc3c(cc21)OCCO3 (stereo unspecified),inactive
3,CCOC(=O)Cc1csc(/N=C/c2c(O)n(-c3ccc(C)c(C)c3)c(=O)c3ccccc23)n1,inactive
4,Cc1cc(O)c(NC(=O)c2cc([N+](=O)[O-])ccc2Cl)cc1C,inactive
5,CC(=O)Nc1sc(C)c(C)c1C(=O)OCC(=O)N(CC(C)C)c1c(N)n(Cc2ccccc2)c(=O)[nH]c1=O,inactive
6,CC(=O)Nc1sc(C)c(C)c1C(=O)OCC(=O)Nc1cccc(C)c1,inactive
7,O=C1c2cccc3cccc(c23)C(=O)N1CC1CCN(CC(O)COCc2ccc3c(c2)OCO3)CC1 (stereo unspecified),inactive
8,CN(C)c1ccc(C(C[N+](=O)[O-])c2c(N)n(C)c(=O)n(C)c2=O)c(F)c1C#N (stereo unspecified),inactive
9,Cc1ccc(-c2cnc(C3CC3)o2)cc1S(=O)(=O)Nc1ccccc1,inactive
10,CCNc1ccc(Br)cc(C(=O)/C=C/c2ccc(Cl)cc2)c1=O,inactive
11,COc1ccc(Oc2ccc(/C=C/C(=O)c3cccc(OC)c3)cc2[N+](=O)[O-])cc1,inactive
12,Cc1[nH]nc2c1C(c1cccc(O)c1)C1=C(CC(C)(C)CC1=O)N2 (stereo unspecified),inactive
13,Cc1cc(NC(=O)CSc2nc(-c3ccco3)cc(C(F)(F)F)n2)no1,inactive
14,O=C(NCCc1ccc(F)cc1)c1coc(=O)c(Br)c1,inactive
15,COc1ccc(CCn2c(=N)c(C(=O)NCc3ccco3)cc3c(=O)n4ccccc4nc32)cc1OC,inactive
16,Cc1cccc2[nH]c3c(N4CCC5(CC4)OCCO5)ncnc3c12,inactive
17,COC(=O)c1cc(=O)n(Cc2ccc3c(c2)OCO3)c(=Nc2ccc(F)c(Cl)c2)s1,inactive
18,COc1ccc(CNC(=O)C2Cc3c(-c4ccc5c(c4)OCO5)ccnc3O2)cc1OC (stereo unspecified),inactive
19,COc1cccc2nc3c(C(=O)NCCN(C)C)cccc3cc12,inactive
20,COc1ccc(-c2nc3c(C(=O)NCCN(C)C)cccc3c3ccccc23)cc1,inactive
21,CCN(c1ccccc1)S(=O)(=O)c1ccc(C(=O)NC2CCN(Cc3ccccc3)CC2)cc1,inactive
22,Nc1nc(=S)c2ncn(C3OC(CO)C(O)C3O)c2[nH]1 (stereo unspecified),inactive
23,COC(=O)c1ccc(S(=O)(=O)N2CCc3ccccc32)cc1,inactive
24,O=C1CCCN1c1ccc(S(=O)(=O)Nc2ccc3c(c2)OCCO3)cc1,inactive
25,COC(=O)Nc1ccc(S(=O)(=O)N2CCCc3ccccc32)cc1,inactive
